Source: PubChem BioAssay AID2599 (Sanford-Burnham Center for Chemical Genomics, 2010)
Screen size: about 330,000 compounds; about 5,800 (1.8%) were called active. This is one part of a sample in which actives are shown more often than they occur. Values without a mark were called inactive.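 Rule for the calls: active = inhibition above about 50% at the single tested dose (limit read from the data); inactive = the rest.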

target: Sentrin-specific protease 6 (Homo sapiens) (UniProt Q9GZR1); experiment: inhibition of human SENP6 catalytic domain – biochemical, luminescence, uHTS, primary screen (AID 2599); conditions: Recombinant SENP6 catalytic domain, aminoluciferin luminescence; at 10 µM; stronger effect = higher value;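 note: plate controls were DMSO wells with enzyme for no effect and DMSO wells lacking enzyme for full effect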
Sequence (Q9GZR1 628-1112 limits assumed): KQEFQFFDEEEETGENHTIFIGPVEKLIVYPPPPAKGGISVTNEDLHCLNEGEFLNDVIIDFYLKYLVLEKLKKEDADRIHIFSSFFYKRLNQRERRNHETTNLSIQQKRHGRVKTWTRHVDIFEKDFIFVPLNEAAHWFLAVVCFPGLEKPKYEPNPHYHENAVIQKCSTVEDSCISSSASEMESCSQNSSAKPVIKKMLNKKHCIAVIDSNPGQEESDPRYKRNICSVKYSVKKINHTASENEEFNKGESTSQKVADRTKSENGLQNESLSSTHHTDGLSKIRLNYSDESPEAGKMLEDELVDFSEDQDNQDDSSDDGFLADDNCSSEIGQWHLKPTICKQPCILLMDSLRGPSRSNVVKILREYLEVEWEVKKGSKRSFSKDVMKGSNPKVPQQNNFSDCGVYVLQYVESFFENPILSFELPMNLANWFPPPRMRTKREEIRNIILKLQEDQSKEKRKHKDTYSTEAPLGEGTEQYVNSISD

| Structure (SMILES) | inhibition |
| --- | --- |
| CCCCNC(=O)c1cn(CC)c2cc(N3CCN(C(=O)c4ccco4)CC3)c(F)cc2c1=O | 12.7% |
| Cc1cccc(NC(=O)C2CCCN(C(=O)NCc3ccccc3)C2)c1C (stereo not given) | 8.32% |
| O=C(CSc1nc2[nH]ncc2c(=O)[nH]1)Nc1ccc(F)cc1 | -4.08% |
| CC(=O)c1sc(NC(=O)c2ccc(C)cc2)nc1C | 62% (active) |
| Cc1cccc(C(=O)Nc2nnc(S(=O)(=O)N3CCCCCC3)s2)c1 | 33.1% |
| CN(c1ccc2nc3ccccc3c(=O)n2n1)C1CCCCC1 | 93.7% (active) |
| CC(=O)O[C@H]1c2ccccc2-c2ccccc2[C@@H]1OC(C)=O | 8.21% |
| Cn1c(-c2ccco2)nc2cc3ccccc3cc21 | 98.6% (active) |
| Cc1ccc(CN2CC(C(=O)NNC(=O)Cn3ccc(C(F)(F)F)n3)CC2=O)cc1 (stereo not given) | -0.795% |
| COc1ccc(NC(=O)c2cn(-c3ccccc3)nc2SC)cc1 | 0.083% |
| N/C(=N\OC(=O)CC1CCCCC1)c1ccccc1 | 40.3% |
| OCC[C@H]1C[C@H](O)[C@@H](O)[C@]2(CCCCO2)O1 | -7.27% |
| Cc1sc2ncn(CC(=O)NCCCC(=O)NCc3ccc(F)cc3)c(=O)c2c1C | -35.1% |
| CCN(c1ccccc1)S(=O)(=O)c1cccc(C(=O)NCc2ccccc2CN2CCOCC2)c1 | -16.6% |
| COC(=O)c1c(NC(=O)COc2ccc(Cl)cc2Cl)sc2c1CC(C)(C)NC2(C)C | -10.5% |
| Cc1ccc(OCc2nc3ccccc3n2C)cc1 | 65.3% (active) |
| CCC(=O)Nc1ccc(C(=O)Nc2cccc(OC)c2)cc1 | 51.2% (active) |
| O=C(COc1ccc([N+](=O)[O-])cc1Cl)Nc1ccc2[nH]c(=O)[nH]c2c1 | -8.3% |
| CC(C)NC(=S)Nc1cccc2cnccc12 | 5.39% |
| Clc1ccc(Nc2ccc3ccccc3n2)cc1 | 89.2% (active) |
| O=c1oc2ccccc2cc1-c1cn(-c2ccccc2)c(=S)[nH]1 | 94% (active) |
| CCNC(=O)CC1C(=O)N(c2ccc(OC)cc2)C(=O)N1CCOC (stereo not given) | -17.8% |
| Cc1nnc(NC(=O)/C=C/c2ccco2)s1 | -18.6% |
| Cc1ccc(C(=O)NNC(=O)c2ccc3c(c2)OCCO3)cc1 | 16.5% |
| Cc1oc2c(c1C(=O)N1CCOCC1)C(=O)c1ccccc1C2=O | 68.9% (active) |

| Structure (SMILES) | inhibition |
| --- | --- |
| Cc1ccc(NS(=O)(=O)c2ccc(-c3coc(C)n3)cc2)c(C)c1 | -4.93% |
| CCc1c(C)nc2c(-c3ccccc3)c(C)nn2c1Nc1ccc(NC(C)=O)cc1 | -6.24% |
| COc1ccccc1-n1nnnc1S(=O)(=O)Cc1ccc(Cl)cc1 | -13.9% |
| CCOC(=O)c1ccc(CS(=O)c2ccc(Cl)cc2)o1 (stereo not given) | -6.19% |
| Cc1c(C(N)=O)sc2ncn(CCOc3ccccc3)c(=O)c12 | -16.1% |
| O=C(OCc1ccc(Br)cc1)c1cccc(-c2nnc(-c3ccccc3)o2)c1 | -4% |
| CCN(CC)S(=O)(=O)c1ccc(N2CC(C(=O)NCc3cccnc3)CC2=O)cc1 (stereo not given) | -2.04% |
| CCN(CC)C(=O)CSc1ncnc2c1cnn2-c1ccccc1 | 22.4% |
| Cc1ccc(S(=O)(=O)N2CCOCC2)cc1C(=O)OC1CCCCC1=O (stereo not given) | 7.83% |
| COc1ccc(S(=O)(=O)N2CCOC23CCN(S(=O)(=O)c2ccc([N+](=O)[O-])cc2)CC3)cc1 | -0.227% |
| Cc1ccnc(N2C(=O)c3ccc([N+](=O)[O-])cc3C2=O)c1 | -9.97% |
| CC(=O)N1CCN(C(=O)c2cccc(S(=O)(=O)Nc3ccc(C)cc3)c2)CC1 | -4.46% |
| OC(c1nnc(-c2ccccc2)o1)c1cccs1 (stereo not given) | -10.9% |
| CC(=O)Nc1nc(N(C)C)nc(N(C)C)n1 | -13.9% |
| Cc1nn(CC(=O)NC2CCCCC2)c(=O)c2cccn12 | 9.49% |
| CN(C(=O)c1ccccc1)c1nccnc1C#N | 11.5% |
| CCOc1ccccc1C(=O)NC1CC2CCCC(C1)N2Cc1ccccc1 (stereo not given) | 7.09% |
| CC(C)(C)NC(=O)Cn1c(SCC(=O)Nc2nccs2)nc2ccccc21 | 1.04% |
| C=CCOc1ccc(/C=C2\SC(=S)N(CCC(=O)O)C2=O)cc1 | 100% (active) |
| O=C(Cc1ccc(F)cc1)N1CCN=C1SCc1cccc([N+](=O)[O-])c1 | 4.91% |
| Cc1ccc(C)c(Cn2cnc3c(oc4ccccc43)c2=O)c1 | 9.24% |
| COc1ccc(C(=O)Nc2ccc(C3(C#N)CCCC3)cc2)cc1OC | 96.3% (active) |
| O=C(O)c1ccc(N/N=C/c2ccc3ncccc3c2)cc1 | 101% (active) |
| Cc1oc(-c2ccccc2Cl)[n+]([O-])c1C | -2.99% |
| COc1ccc(CCC(C)N2CCc3ccccc3C2)cc1 (stereo not given) | -16.3% |

| Structure (SMILES) | inhibition |
| --- | --- |
| COc1cccc(NC(=O)c2cc(S(=O)(=O)N3CCc4ccccc43)cn2C)c1 | 3.36% |
| CCOC(=O)C(C)N(c1ccccc1Cl)S(C)(=O)=O (stereo not given) | 14.8% |
| Cc1ccc(C(=O)Nc2nc(N)n(-c3ccccc3)n2)cc1 | -27.7% |
| Cc1ccccc1Nc1nc(-c2cccnc2)cs1 | 47.4% |
| CN(Cc1nc2ccccc2s1)C(=O)c1ccc(F)cc1 | 2.3% |
| CCOc1ccc(N2C(=O)CSC2=NC#N)cc1 | -18.7% |
| Cc1nc(NC(=O)c2ccc3c(c2)OCCO3)ccc1Br | 70.9% (active) |
| Cc1cccc(OCC(=O)Nc2ccccc2F)c1 | 56.4% (active) |
| O=C(Nc1ccc(N2CCN(C(=O)c3ccccc3)CC2)c(Cl)c1)c1cccnc1 | 14.4% |
| N#CCCN(C(=O)COC(=O)c1ccc2c(c1)OCCO2)c1ccccc1 | 6.71% |
| CSCC[C@H](NC(=O)N1CCn2c1nc1ccccc12)C(=O)NC1CCCCC1 | -2.54% |
| CCOC(=O)c1c(/N=C/c2cc(C)ccc2O)sc2c1CCC2 | 6.68% |
| Cc1cc2oc3ccc(NCCC4CCCN4C)cc3c(=O)c2cc1C (stereo not given) | 2.23% |
| COc1ccc(NC(=O)Nc2cccc3cccnc23)cc1 | 80.7% (active) |
| COc1cc(C#Cc2ccc3cc(CCCO)oc(=O)c3c2)cc(OC)c1 | 74% (active) |
| O=C(O)C1OC(C(=O)O)C2C1C(F)(F)C2(F)F (stereo not given) | -10.3% |
| CCOC(=O)C1C(=O)NCC1c1ccccc1 (stereo not given) | -10.2% |
| Cc1ccsc1C(=O)OCC(=O)c1cc(C)n(CC2CCCO2)c1C (stereo not given) | 97.8% (active) |
| c1csc(-c2nc(-c3ccncc3)no2)c1 | 60.3% (active) |
| CCOc1ccc(CN2CCN(Cc3ccc4cc(F)ccc4n3)CC2CCO)cc1 (stereo not given) | 9.04% |
| CN(Cc1ccccc1)C(=O)C1CCCN(c2ncnc3c2nc2n3CCCCC2)C1 (stereo not given) | -17.3% |
| O=[N+]([O-])c1cccc(C2=NCCS2)c1 | -2.08% |
| CCCn1c(CCNc2nc(-c3ccc(OC)cc3)cs2)nc2ccccc21 | 1.04% |
| O=C(/C(=C/c1cccc(Cl)c1)c1nc2ccccc2[nH]1)c1ccccc1 | -2.12% |
| Cc1cc(C(=O)N2CCC(C(=O)O)CC2)c(C(F)(F)F)o1 | -4.3% |

| Structure (SMILES) | inhibition |
| --- | --- |
| COc1cc(NC(=O)CSc2ccc(-c3cccnc3)nn2)cc(OC)c1 | 4.11% |
| COc1ccc(COC(=O)c2n[nH]c3ccccc23)cc1F | -5.01% |
| Cc1noc(C)c1CSc1nc2cc(S(=O)(=O)N3CCOCC3)ccc2o1 | 3.51% |
| O=C(O)c1cccc(N=NN2CCCCCC2)c1 | 90.2% (active) |
| Clc1ccc(-n2nnnc2-c2cnc(-c3ccccn3)nc2-c2cccs2)cc1 | 1.6% |
| COc1ccccc1-n1c(-c2cc(-c3ccco3)[nH]n2)n[nH]c1=S | 8.36% |
| O=C(NCCS(=O)(=O)NCc1ccc(Cl)cc1)c1ccccc1 | -0.893% |
| Cc1ccc(O)c(CCc2ccccc2)n1 | 8.36% |
| CC(=O)Oc1ccc(-c2nc3c(C)cccc3c(=O)o2)cc1 | 13.4% |
| Cc1ccccc1CSc1nnc(-c2ccccn2)n1N | 7.46% |
| O=C(CSC(=S)N1CCOCC1)c1ccccc1 | 60.8% (active) |
| CCC1C(=O)c2ccccc2N(C)C1=O (stereo not given) | -9.28% |
| Cc1cnc(NC(=O)c2ccccn2)s1 | 88.5% (active) |
| CC(=O)Nc1cccc(C(=O)OCC(=O)c2ccc3c(c2)OCO3)c1 | 83.6% (active) |
| O=C(Nc1ccccc1-c1nc2ccccc2[nH]c1=O)c1cccs1 | 0.16% |
| COc1ccc(-c2noc(CNC(=O)C(C)Oc3ccccc3)n2)cc1 (stereo not given) | -14.5% |
| CCOc1ccc(CN2CCN(CCCc3ccccc3)C(CCO)C2)cc1 (stereo not given) | 9.84% |
| O=[N+]([O-])c1ccc2c(c1)Nc1nc3ccccc3nc1N2 | -19% |
| CC(C)C(=O)Nc1ccc(C(=O)NNC(=O)c2cccs2)cc1 | 3.9% |
| O=C(CC(c1ccccc1)c1ccccc1)NCC(O)c1ccc([N+](=O)[O-])cc1 (stereo not given) | -31.1% |
| Cc1ccc(-n2nc3ccc(NC(=O)/C=C/c4ccco4)cc3n2)cc1C | 10.8% |
| C=CCn1c(Cn2nnc3ccccc32)nnc1SCC(=O)N/N=C/c1cc(Br)cc(OC)c1O | 20.6% |
| O=C(NCc1ccncc1)C1CCN(C(=O)c2cccc(Cl)c2)CC1 | -3.02% |
| O=C1c2ccccc2C(=O)N1Cc1cc(-c2ccccc2Cl)no1 | -13.7% |
| COc1cccc(C(=O)CC(=O)C(=O)Nc2ccc([N+](=O)[O-])cc2C)c1 | 3.79% |
